Values joined by “and” are separate entries in the source; they are usually repeats but may differ in a detail not shown here. Identical values can stand only once. The panel holds about 83,000 compounds, 20% with a hit somewhere; the sample as a whole holds those more often.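 Single-dose data. Exposure time 48 hours. Values below 10 considered active.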 Active and inactive are the calls of the source.
Columns and labels:
Assay in all cases: NCI-60 one-dose screen, 48 h (100 = growth as untreated, 0 = no growth, -100 = all killed)
Conditions in all cases: 10 µM unless noted
T-47D breast = tested on: T-47D breast
BT-549 breast = tested on: BT-549 breast
MDA-MB-435 melanoma = tested on: MDA-MB-435 melanoma
SW-620 colon = tested on: SW-620 colon
MCF7 breast = tested on: MCF7 breast
HCT-116 colon = tested on: HCT-116 colon
HCC-2998 colon = tested on: HCC-2998 colon
KM12 colon = tested on: KM12 colon

Measured: growth

FC(F)(F)c1cc(Br)cc(-c2cc(-c3ccc4c(c3)OCCO4)[nH]n2)c1
inactive: T-47D breast 66.4% | SW-620 colon 25.3% | MCF7 breast 11.4% | HCC-2998 colon 29.1% | KM12 colon 12.3%
active: BT-549 breast -3.55% | MDA-MB-435 melanoma -12.3% | HCT-116 colon 5.67%

CCOC(=O)c1cccc(NC2=C(Cl)C(=O)C(C)=C(C)C2=O)c1
active: T-47D breast -37.5%
inactive: BT-549 breast 131% | MDA-MB-435 melanoma 104% | SW-620 colon 100% | MCF7 breast 84.7% | HCT-116 colon 84.9% | HCC-2998 colon 111% | KM12 colon 89.6%

Cc1ccc(-c2csc(N/N=C/c3cccs3)n2)cc1
inactive: T-47D breast 72.6% | BT-549 breast 112% | MDA-MB-435 melanoma 98% | SW-620 colon 108% | MCF7 breast 70.8% | HCT-116 colon 70% | HCC-2998 colon 115% | KM12 colon 90.8%

Cc1ccc([C@H]2c3[nH]c4ccccc4c3C[C@H]3C(=O)N(CCCCCCC(=O)NO)CC(=O)N23)s1
inactive: T-47D breast 37.3% | BT-549 breast 90.9% | MDA-MB-435 melanoma 45.2% | SW-620 colon 51.9% | MCF7 breast 32.8% | HCT-116 colon 23.7% | HCC-2998 colon 82.4% | KM12 colon 74.3%

CC(=O)N(O)CCCCCNC(=O)CCC(=O)N(O)CCCCCNC(=O)CCC(=O)N(O)CCCCCN(CCCCCCCCCC[P+](c1ccccc1)(c1ccccc1)c1ccccc1)CCCCCCCCCC[P+](c1ccccc1)(c1ccccc1)c1ccccc1
active: T-47D breast -4.99% | BT-549 breast -30.7% | MDA-MB-435 melanoma 4.44% | MCF7 breast 5.05% | HCT-116 colon 3.76% | HCC-2998 colon 4.2% | KM12 colon 4.3%
inactive: SW-620 colon 12.2%

C/C=C/CC(C)C(O)[C@H](NC(=O)[C@@H]1CCCN1C(=O)[C@](C)(CC)NC(=O)CCCCCCCCC)C(=O)N[C@@](C)(CC)C(=O)N[C@@H](CCC(N)=O)C(=O)N[C@H](CCC(N)=O)C(=O)NC(C)(C)C(=O)NC(C)(C)C(=O)N[C@@H](CCC(N)=O)C(=O)N[C@H](CC(C)C)C(=O)N[C@H](CO)CC(C)C (some centres not stated)
51.9% (inactive) and -62.3% (active): MCF7 breast
70.6% (inactive) and -7.45% (active): HCT-116 colon
active: BT-549 breast -72.4%
32.6% (inactive) and -57.5% (active): HCC-2998 colon
21.6% (inactive) and -65% (active): KM12 colon
inactive: SW-620 colon 83.1% and 14.5%
61.9% (inactive) and -23.3% (active): T-47D breast
17.4% (inactive) and -95.1% (active): MDA-MB-435 melanoma

CCOc1cccc(/C(N)=N/C(N)=N/c2nc3ccccc3s2)c1
inactive: T-47D breast 73.1% | BT-549 breast 102% | MDA-MB-435 melanoma 99.9% | SW-620 colon 102% | MCF7 breast 72.6% | HCT-116 colon 72.3% | HCC-2998 colon 111% | KM12 colon 46.4%

O=C(CCCCCCNC(=O)C(O)(O)C(F)(F)F)Nc1ccc(Cl)cc1
active: SW-620 colon 5.2% | HCT-116 colon 3.99%
inactive: T-47D breast 10.5% | BT-549 breast 45.9% | MDA-MB-435 melanoma 11.6% | MCF7 breast 17.3% | HCC-2998 colon 25.6% | KM12 colon 20.6%

COc1cc(-c2nc(-c3ccccc3)[nH]c2-c2ccnc(NCCCNS(=O)(=O)c3cccc(F)c3)n2)ccc1F
inactive: T-47D breast 66.5% | BT-549 breast 128% | MDA-MB-435 melanoma 82% | SW-620 colon 106% | MCF7 breast 83.1% | HCT-116 colon 75.1% | HCC-2998 colon 142% | KM12 colon 85.8%

COc1ccc(C2CC(c3cccc(OCCCCOc4cccc(C5=NN(C(C)=O)C(c6ccc(OC)cc6)C5)c4)c3)=NN2C(C)=O)cc1 (configuration not stated)
inactive: T-47D breast 40.1% | BT-549 breast 69.8% | MDA-MB-435 melanoma 60.3% | SW-620 colon 87.1% | MCF7 breast 39.9% | HCT-116 colon 47.3% | HCC-2998 colon 83.1% | KM12 colon 70.5%

Clc1cccc(/C=N/Nc2nc(N/N=C/c3cccc(Cl)c3)nc(N3CCOCC3)n2)c1
inactive: T-47D breast 68.5% | BT-549 breast 92.7% | MDA-MB-435 melanoma 49.3% | SW-620 colon 18.1% | MCF7 breast 43% | HCT-116 colon 22.8% | HCC-2998 colon 59% | KM12 colon 30.2%

Cc1ccc(S(=O)(=O)NCCCNc2nc(Nc3ccc(N4CCN(C)CC4)cc3)nc3ccsc23)cc1
inactive: T-47D breast 17.2% | SW-620 colon 20.5% | MCF7 breast 19% | HCC-2998 colon 27.3% | KM12 colon 35.8%
active: BT-549 breast -1% | MDA-MB-435 melanoma 0.595% | HCT-116 colon 5.69%

C[C@@H]1OCC2(CCN(c3cnc(C(=O)Nc4cc(F)cc5cccnc45)cn3)CC2)[C@@H]1N
active: MCF7 breast 2.1%
inactive: T-47D breast 37.1% | BT-549 breast 90.1% | MDA-MB-435 melanoma 82.9% | SW-620 colon 12.5% | HCT-116 colon 15.7% | HCC-2998 colon 84.3% | KM12 colon 83.7%

CC1(C)C=Cc2cc(/C(N)=N/C(N)=N/c3nc4ccccc4s3)ccc2O1
inactive: T-47D breast 77.6% | BT-549 breast 86.1% | MDA-MB-435 melanoma 99.3% | SW-620 colon 102% | MCF7 breast 67.2% | HCT-116 colon 59.2% | HCC-2998 colon 109% | KM12 colon 61.5%

COC(=O)c1ccc(NC2=C(Cl)C(=O)c3nc(C)ccc3C2=O)cc1
inactive: T-47D breast 31.2% | BT-549 breast 99% | MDA-MB-435 melanoma 60.6% | SW-620 colon 18.3% | MCF7 breast 30.5% | HCT-116 colon 43.1% | HCC-2998 colon 102% | KM12 colon 50.3%

CNc1sc(S(=O)(=O)NC)nc1S(=O)(=O)c1ccc(C)cc1
inactive: T-47D breast 93.5% | BT-549 breast 99.5% | MDA-MB-435 melanoma 105% | SW-620 colon 109% | MCF7 breast 87.6% | HCT-116 colon 100% | HCC-2998 colon 103% | KM12 colon 103%

CNCCN(C)c1ccc(Nc2cc(NC3CC3)n3ncc(C#N)c3n2)cc1NC(C)=O
active: T-47D breast -16.2% | BT-549 breast -54.7% | MDA-MB-435 melanoma 6.93% | SW-620 colon -2.54% | MCF7 breast -0.902% | HCT-116 colon -5.45% | KM12 colon 8.46%
inactive: HCC-2998 colon 10.2%

CCCCCCCCCCCC(=O)NC(C)(C)C(=O)N1CCCC1C(=O)NC(C)(C)C(=O)NC(C)(C)C(=O)N1CCCC1C(=O)NC(C)(C)C(=O)NC(C)(C)C(=O)N1CCCC1C(=O)NC(C)C(=O)NCCC(=O)NC(C)C(=O)NC(C)(C)C(=O)NC(C)(C)C(=O)NC(C)(C)C(=O)NCCC(=O)NC(C)(C)C(=O)NC(C)(C)C(=O)NC(C)(C)C(=O)NC(C)C(=O)NCCC(=O)O (configuration not stated)
active: T-47D breast -64.3% | BT-549 breast -97.1% | MDA-MB-435 melanoma -89.9% | SW-620 colon -92.3% | MCF7 breast -81.5% | HCT-116 colon -94.8% | HCC-2998 colon -92.4% | KM12 colon -98.5%

Brc1cccc(-c2cc(-c3ccc4c(c3)OC=CO4)[nH]n2)c1
inactive: T-47D breast 44.3% | BT-549 breast 63.8% | SW-620 colon 31.5% | MCF7 breast 10.1% | HCT-116 colon 23.3% | HCC-2998 colon 59.8% | KM12 colon 38.1%
active: MDA-MB-435 melanoma -25.2%

NC1C2CCC1CN(c1cnc(C(=O)Nc3cc(F)cc4cccnc34)cn1)C2 (configuration not stated)
active: MCF7 breast 3.24%
inactive: T-47D breast 34.2% | BT-549 breast 94.7% | MDA-MB-435 melanoma 75.5% | SW-620 colon 25% | HCT-116 colon 15.8% | HCC-2998 colon 79.3% | KM12 colon 77.1%

CC(C)NC(=O)c1cc(-c2ccc(NC(=O)Nc3ccc(F)cc3)cc2)nc2cccnc12
inactive: T-47D breast 97.8% | BT-549 breast 104% | MDA-MB-435 melanoma 98.7% | SW-620 colon 108% | MCF7 breast 79.9% | HCT-116 colon 95.5% | HCC-2998 colon 108% | KM12 colon 95.7%

COc1cc(C(C)=C(c2ccc(OCCN(C)C)cc2)c2ccc(OCCN(C)C)cc2)ccc1F
inactive: T-47D breast 93.4% | BT-549 breast 107% | MDA-MB-435 melanoma 108% | SW-620 colon 104% | MCF7 breast 93.8% | HCT-116 colon 107% | HCC-2998 colon 100% | KM12 colon 109%

CCOC(=O)c1c(NCC(=O)Nc2cccc([N+](=O)[O-])c2)sc(C(C)=O)c1C
inactive: T-47D breast 34.6%
active: BT-549 breast -40.7% | MDA-MB-435 melanoma -26% | SW-620 colon 3.65% | MCF7 breast -9.04% | HCT-116 colon -14.3% | HCC-2998 colon -62.3% | KM12 colon -7.12%

CC(C)[C@H]1c2[nH]c3ccccc3c2C[C@H]2C(=O)N(CCCCCCC(=O)NO)CC(=O)N12
inactive: T-47D breast 62.4% | BT-549 breast 101% | MDA-MB-435 melanoma 74.9% | SW-620 colon 82.3% | MCF7 breast 59.5% | HCT-116 colon 59.2% | HCC-2998 colon 102% | KM12 colon 88.8%

COc1ccc2c(c1)c(-c1nc(N)nnc1-c1c[nH]c3ccccc13)cn2C
active: MDA-MB-435 melanoma -47.8%
inactive: T-47D breast 41.2% | BT-549 breast 49.2% | SW-620 colon 17.2% | MCF7 breast 15% | HCT-116 colon 23.1% | HCC-2998 colon 82.9% | KM12 colon 24.4%

Cc1cc(=O)oc2cc(OCCCOc3ccc(/C=C/C(=O)Nc4ccc(Br)cc4)cc3)ccc12
inactive: T-47D breast 57.7% | BT-549 breast 78.8% | MDA-MB-435 melanoma 97.3% | SW-620 colon 57.2% | MCF7 breast 58.9% | HCT-116 colon 85.4% | HCC-2998 colon 96.6% | KM12 colon 88.6%

COc1ccc(/C(=N\NC(N)=S)c2ccc(Cl)cc2)cc1OC
active: MDA-MB-435 melanoma -35.1%
inactive: T-47D breast 18.1% | BT-549 breast 14.2% | SW-620 colon 15.9% | MCF7 breast 14.4% | HCT-116 colon 14.9% | HCC-2998 colon 52.6% | KM12 colon 19.4%

NNc1nnc2nc(Nc3ccccc3)nc(Nc3ccc(S(N)(=O)=O)cc3)n12
inactive: T-47D breast 109% | BT-549 breast 107% | MDA-MB-435 melanoma 108% | SW-620 colon 104% | MCF7 breast 97.8% | HCT-116 colon 107% | HCC-2998 colon 104% | KM12 colon 103%

O=C1c2ccccc2C23C(=C(c4cncnc4)c4ccccc42)CCCN13 (configuration not stated)
inactive: T-47D breast 93.3% | BT-549 breast 120% | MDA-MB-435 melanoma 94.6% | SW-620 colon 103% | MCF7 breast 103% | HCT-116 colon 97.9% | HCC-2998 colon 103% | KM12 colon 96.6%

— PubChem BioAssay (NCI)
